The record followed here is PubChem BioAssay (NCI).

About 79,000 compounds went through this panel and 15% of them were active in at least one assay; those are over-represented in the sample as a whole. A number with no mark means an inactive call. Activity calls are given as the source filed them. Rule as the data show it: active = growth inhibition above about 70%; inactive = the rest.

A short description of test [1]: NCI Yeast Anticancer Drug Screen. Data for the rad50 strain (AID 155).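 Also: 0% = growth of vehicle-only cultures of the same strain.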 The conditions noted are these: S. cerevisiae rad50 strain growth inhibition; at 50.0 µM; active compounds read high. The method in brief:
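Cells are treated with compound, grown, and their growth is then scored against vehicle-only cultures of the same repair-deficient yeast strain.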

The nature of test [2]: NCI Yeast Anticancer Drug Screen. Data for the mec2-1 strain (AID 157). The conditions noted are these: S. cerevisiae mec2-1 strain, at 50.0 µM, active compounds read high. In short, it runs like this:
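Each compound was tested on mec2-1 yeast, a strain altered in DNA damage repair or cell cycle control. Growth inhibition is reported relative to vehicle.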

Test [3] is described as follows: NCI Yeast Anticancer Drug Screen. Data for the sgs1 mgt1 strain (AID 161).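 Also: 0% = growth of cultures given vehicle only.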 The settings on record: S. cerevisiae sgs1 mgt1 strain, at 50.0 µM, active compounds read high. In short, it runs like this: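 Read-out: growth inhibition vs vehicle controls. Cells: mutant yeast strain deficient in DNA damage repair.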
Test [4] can be described thus: NCI Yeast Anticancer Drug Screen. Data for the cln2 rad14 strain (AID 165).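 Also: 0% = growth equal to vehicle treated cultures.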 The conditions noted are these: S. cerevisiae cln2 rad14 strain, at 50.0 µM, active compounds read high. In short, it runs like this:
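Test compounds were added to cln2 rad14 yeast cultures; inhibition of growth was then determined by comparison with vehicle treatment.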

The nature of test [5]: NCI Yeast Anticancer Drug Screen. Data for the bub3 strain (AID 167). The conditions noted are these: S. cerevisiae bub3 mutant strain, at 50.0 µM, active compounds read high. The method in brief:
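Part of a panel of yeast mutants defective in DNA damage repair or cell cycle regulation. Each strain is grown with compound, and inhibition is calculated relative to solvent-treated cultures.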

The nature of test [6]: NCI Yeast Anticancer Drug Screen. Data for the mlh1 rad18 strain (AID 175). The settings on record: S. cerevisiae mlh1 rad18 strain growth inhibition; at 50.0 µM; active compounds read high. In short, it runs like this:
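Inhibition values reflect reduced growth of mutant yeast versus vehicle-treated controls following compound exposure; the mutations affect DNA damage repair.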

For the compound `CC(C)(C)C(=O)OCC1C(=O)OCC1C(=O)N1Cc2cc3ccccc3nc2C1` (stereo unspecified), the growth inhibition is -7.7% in test [1]; -19.9% in test [2]; 1.55% in test [3]; -13% in test [4]; -8.2% in test [5]; -16.2% in test [6].
On to `CCCCCCCCCC1OCCCO1`, for which the growth inhibition in test [1] was -14.3%; in test [2], 0.15%; in test [3], 12.2%; in test [4], -0.1%; in test [5] it was -4.5%; in test [6], -16.3%.
Take `Cc1c(-c2ccccc2)noc1-n1nnc2ccccc2c1=O`: the growth inhibition is -7.45% in test [1]; 29.6% in test [2]; 11.4% in test [3]; -42.8% in test [4]; 48.4% in test [5]; 9.05% in test [6].
With `CN(c1ncc(Cc2cnc(N(C)C3CCN(Cc4ccccc4)CC3)nc2)cn1)C1CCN(Cc2ccccc2)CC1`, the growth inhibition in test [1] was -0.75%; in test [2] it was -5.95%; in test [3], -12.8%; in test [4], -7.95%; in test [5] it was -2.95%; in test [6], -21.8%.
Turning to `CN(C)c1nc(N)c2ccc(Cl)cc2n1`, the growth inhibition in test [1] is -8%; in test [2] it was 10.6%; in test [3], -7.15%; in test [4], 0.85%; in test [5], -8.05%; in test [6], 8.7%.
Consider `CC(C)(C)[Si](C)(C)OCCCC#CCO`, for which the growth inhibition in test [1] was 12.1%; in test [2], -5.3%; in test [3], -3.85%; in test [4] it was 14.4%; in test [5], -13.6%; in test [6], 24.3%.
Take `Cn1cnc2cc([N+](=O)[O-])ccc21`: the growth inhibition was -9.6% in test [1]; -7.95% in test [2]; -32.2% in test [3]; -24.6% in test [4]; -9.6% in test [5]; 8.8% in test [6].
Turning to `COc1cc(C2c3cc4c(cc3OC(N3CCCC3)C2C)OCO4)cc(OC)c1OC` (stereo unspecified), the growth inhibition in test [1] was 22.4%; in test [2], -0.5%; in test [3], -2.9%; in test [4], 5.75%; in test [5], 3.1%; in test [6], 6.55%.
`COc1ccc(S(=O)(=O)N(C)c2ccccc2)cc1`: the growth inhibition in test [1] is 2.9%; in test [2], -56.8%; in test [3], -20.6%; in test [4], 13.3%; in test [5], 19.1%; in test [6] it was 3.5%.
For the compound `O=C1CN(c2ccc(Cl)cc2)C(=O)CN1CCN1CC(=O)N(c2ccc(Cl)cc2)CC1=O`, the growth inhibition in test [1] was -43.5%; in test [2], -10.3%; in test [3], -3.25%; in test [4] it was 10.6%; in test [5] it was -39.6%; in test [6] it was -23.6%.
In the case of `O=S(=O)(O)n1ccnc1` (tested in a mixture with another compound), the growth inhibition in test [1] is 20.9%; in test [2], 12.3%; in test [3], 1.3%; in test [4] it was -27.9%; in test [5], 14.7%; in test [6], 18.4%.
Consider `O=c1nc(-c2ccccc2)cc(Cc2ccc3ccccc3n2)[nH]1`, for which the growth inhibition was 30.1% in test [1]; 25.8% in test [2]; 26.1% in test [3]; -29.8% in test [4]; 47% in test [5]; 28.9% in test [6].
With `CCOC(=O)C(=O)/C(=C/N1CCNC1=S)C(=O)OCC`, the growth inhibition in test [1] was -28.6%; in test [2], -9.05%; in test [3], -26.8%; in test [4], 32.4%; in test [5], -4.35%; in test [6], -25.9%.
`C1=CC(=P(c2ccccc2)(c2ccccc2)c2ccccc2)C=C1`: the growth inhibition was 20.4% in test [1]; 25.1% in test [2]; 10.4% in test [3]; 38.8% in test [4]; 4.3% in test [5]; 34% in test [6].
On to `COc1ccc(Nc2nc3c([nH]2)c(=O)n(C)c(=O)n3C)cc1`, for which the growth inhibition in test [1] was -15.6%; in test [2], 5.1%; in test [3], -11.3%; in test [4], 6.9%; in test [5], -1.3%; in test [6], 13.3%.
On to `c1ccc2c(-c3c[nH]c4ccccc34)c[nH]c2c1`, for which the growth inhibition in test [1] was 16.8%; in test [2], -1.5%; in test [3] it was -3.05%; in test [4] it was -27.2%; in test [5] it was -8.75%; in test [6], 15.3%.
Turning to `CC(C)=CC1C[C@H](C2CC=C3C2(C)CCC2[C@@]3(C)C(=O)CC3[C@]2(C)C=CC(=O)[C@]3(C)CO)CO1` (stereo partly specified), the growth inhibition is 77.8% (active) in test [1]; 78.9% (active) in test [2]; 81.8% (active) in test [3]; 78% (active) in test [4]; 81.7% (active) in test [5]; 86.2% (active) in test [6].
For the compound `CC1(C)C2CC(c3ccccc3)C1/C(=C/O)C2=O` (stereo unspecified), the growth inhibition in test [1] is -16.9%; in test [2], -3.2%; in test [3], 2.8%; in test [4], 36.8%; in test [5], -3.85%; in test [6], -2.9%.
As to `[C-]#[N+]N=P(c1ccccc1)(c1ccccc1)c1ccccc1`, the growth inhibition in test [1] was -18%; in test [2], -20.8%; in test [3] it was -27.9%; in test [4], 3.2%; in test [5], -8.65%; in test [6], 5.65%.
With `Fc1ccc(C=C2c3ccccc3-c3ccccc32)cc1`, the growth inhibition in test [1] is 11.7%; in test [2], 4.5%; in test [3] it was 18.4%; in test [4], 39.2%; in test [5] it was 11.7%; in test [6] it was -3.6%.
Regarding `CN1CC(=O)N(CO)/C1=N\CO`, the growth inhibition in test [1] is -7.15%; in test [2] it was -5.45%; in test [3], -6.85%; in test [4], -10.8%; in test [5] it was 5.85%; in test [6], 2.05%.
